From PubChem BioAssay AID1159580 (chemical genetic matrix, 2015)
Values joined by “and” are separate entries in the source; they are usually repeats but may differ in a detail not shown here. Equal entries are not always repeated. About 2,000 (36%) of roughly 5,500 compounds were called active. Not shown: some 18% with an inconclusive outcome. No stated cut-off is given here; in the data, active means normalized growth mostly below about 0.91 (no sharp cut-off); inconclusive means no clear call, values can overlap the other calls; inactive means mostly above about 0.92. The list shows a part of the results.

Test: chemical genetic growth profiling, strain panel (AID 1159580);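 further: tested at 20 µM; growth read once vehicle control cultures reached saturation at 30 °C; 1 = growth at the plate median or of vehicle wells; lower values mean less growth of the strain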
Conditions: S. cerevisiae deletion strains, growth OD

Measured: normalized growth

C#CCN(C)Cc1ccccc1
inactive: locus YAL013W, strain DEP1, hits give low values 0.994 | locus YAL021C, strain ccr4, hits give low values 1.03 | locus YAL026C, strain drs2, hits give low values 1.02 | locus YAL030W, strain snc1, hits give low values 0.999 | locus YAL040C, strain CLN3, hits give low values 0.998 | locus YBL061C, strain skt5, hits give low values 0.984 | locus YBR009C, strain hhf1, hits give low values 0.982 | locus YBR021W, strain FUR4, hits give low values 1.02 | locus YBR023C, strain chs3, hits give low values 0.997 | locus YBR171W, strain sec66, hits give low values 1.04 | locus YBR229C, strain ROT2, hits give low values 1 | locus YBR231C, strain swc5, hits give low values 1.01 | locus YBR279W, strain paf1, hits give low values 0.977 | locus YCL011C, strain gbp2, hits give low values 1 | locus YCL016C, strain dcc1, hits give low values 0.962 | locus YCL029C, strain bik1, hits give low values 1.02 | locus YCL061C, strain MRC1 (second series), hits give low values 1 | locus YCL069W, strain vba3, hits give low values 1.02 | locus YCR088W, strain abp1, hits give low values 1.04 | locus YDL005C, strain med2, hits give low values 1.02 | locus YDL035C, strain GPR1, hits give low values 0.997 | locus YDL040C, strain nat1, hits give low values 1.02 | locus YDL074C, strain BRE1, hits give low values 0.991 | locus YDL101C, strain DUN1, hits give low values 1.01 | locus YDL134C, strain PPH21, hits give low values 1 | locus YDL185W, strain tfp1, hits give low values 1.01 | locus YDL192W, strain arf1, hits give low values 1.02 | locus YDR001C, strain nth1, hits give low values 1.01 | locus YDR069C, strain doa4, hits give low values 0.955 | locus YDR101C, strain arx1, hits give low values 1.02 | locus YDR137W, strain rgp1, hits give low values 0.98 | locus YDR159W, strain sac3, hits give low values 0.933 | locus YDR162C, strain NBP2, hits give low values 1 | locus YDR195W, strain ref2 0.988 | locus YDR297W, strain sur2, hits give low values 0.998 | locus YDR318W, strain mcm21, hits give low values 1.03 | locus YDR334W, strain swr1, hits give low values 1.02 | locus YDR335W, strain msn5, hits give low values 0.996 | locus YDR363W, strain ESC2, hits give low values 0.949 | locus YDR388W, hits give low values 1.02 | locus YDR392W, strain spt3, hits give low values 0.958 | locus YDR502C, strain sam2, hits give low values 1.01 | locus YEL003W, strain gim4, hits give low values 1.04 | locus YEL037C, strain rad23, hits give low values 1.03 | locus YEL061C, strain CIN8 (second series), hits give low values 1.02 | locus YEL061C, strain CIN8, hits give low values 0.99 | locus YER002W, strain NOP16, hits give low values 1.02 | locus YER015W, strain faa2, hits give low values 1 | locus YER016W, strain bim1, hits give low values 0.979 | locus YER110C, hits give low values 1.01 | locus YER111C, strain swi4, hits give low values 1.01 | locus YER155C, strain BEM2 (second series), hits give low values 1.01 | locus YER155C, strain BEM2, hits give low values 1 | locus YER167W, strain BCK2, hits give low values 1 | locus YFR010W, strain ubp6, hits give low values 1.04 | locus YGL078C, strain dbp3, hits give low values 1.01 | locus YGL086W, strain mad1, hits give low values 0.998 | locus YGL167C, strain pmr1, hits give low values 0.987 | locus YGL173C, strain kem1, hits give low values 1.05 | locus YGL227W, strain vid30, hits give low values 1.01 | locus YGL240W, strain doc1, hits give low values 0.977 | locus YGL248W, strain PDE1, hits give low values 1 | locus YGL253W, strain hxk2, hits give low values 1.02 | locus YGR078C, strain PAC10, hits give low values 0.995 | locus YGR135W, strain pre9, hits give low values 1.02 | locus YGR252W, strain gcn5, hits give low values 0.965 | locus YHR013C, strain ard1, hits give low values 1 | locus YHR027C, strain rpn1, hits give low values 1.02 | locus YHR030C, strain SLT2, hits give low values 0.992 and 0.966 | locus YHR079C, strain IRE1 (second series), hits give low values 1.03 | locus YHR079C, strain IRE1, hits give low values 0.927 | locus YHR094C, strain hxt1, hits give low values 1.02 | locus YHR129C, strain ARP1, hits give low values 0.996 | locus YHR142W, strain chs7, hits give low values 1.06 | locus YHR200W, strain rpn10, hits give low values 1.01 | locus YIL066C, strain RNR3, hits give low values 0.992 | locus YIL073C, strain SPO22, hits give low values 1.06 | locus YIL125W, strain kgd1, hits give low values 1.01 | locus YIR030C, strain dcg1, hits give low values 1.01 | locus YJL092W, strain hpr5, hits give low values 1.02 | locus YJL095W, strain BCK1 (second series), hits give low values 1.01 | locus YJL095W, strain BCK1, hits give low values 0.99 and 0.98 | locus YJL115W, strain asf1, hits give low values 1.01 | locus YJL129C, strain trk1, hits give low values 1.03 | locus YJL134W, strain LCB3, hits give low values 1 | locus YJL154C, strain vps35, hits give low values 1.01 | locus YJL164C, strain tpk1, hits give low values 1.01 | locus YJL166W, strain qcr8, hits give low values 1.03 | locus YJL168C, strain set2, hits give low values 1.01 | locus YJL187C, strain SWE1 (second series), hits give low values 1 | locus YJL187C, strain SWE1, hits give low values 1.01 | locus YJR043C, strain POL32, hits give low values 0.997 | locus YJR066W, strain TOR1, hits give low values 0.936
